The results in this text go back to the supplement of paper PMC10515830.

SMILES strings stand for the structures. Where a name gives a salt, the structure may show the parent alone.

Holding throughout (conditions): 10 µM; exposure time 6 h
The subject of assay [1] is Danio rerio larvae (5 dpf). The assay is described as follows: difference in excitability vs DMSO (percentage points); higher = more excitable than DMSO. The essentials: (§1)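 Wild-type zebrafish larvae at 5 dpf were kept in 96-well plates and exposed for 6 h to 100 µL egg water holding library compound at a final concentration of 10 µM. From 3 h into exposure, the plates were held at 28.5 ℃ and photographed every 6 s through a 3-h programme of moving lines and 100 ms, 400Hz tones. Each behaviour was scored by Z-LaP Tracker, a DeepLabCut model, and averaged over 48 larvae per compound. Every value gives the compound mean minus the vehicle control mean, in percentage points.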

For assay [2], the system named is Danio rerio larvae (5 dpf). The assay is described as follows: difference in startle response vs DMSO (percentage points); higher = stronger startle than DMSO. The essentials:
as §1

Assay [3] relates to Danio rerio larvae (5 dpf). The assay is described as follows: difference in activity during first hour vs DMSO (percentage points); higher = more activity than DMSO. Summed up:
as §1

Assay [4] deals with Danio rerio larvae (5 dpf). Kind of assay: difference in habituation to acoustic stimuli vs DMSO (percentage points); higher = more habituation than DMSO. The essentials:
as §1

The test system of assay [5] is Danio rerio larvae (5 dpf). The assay is described as follows: difference in combined optomotor response to red, green and blue moving lines vs DMSO (percentage points); higher = stronger optomotor response than DMSO. Summed up: as §1

`Cc1nccn1CC1CCc2c(c3ccccc3n2C)C1=O` (stereo not given) [Ondansetron (hydrochloride hydrate)] showed a difference in excitability in assay [1] of 12.1. Besides, the “difference in startle response” value in assay [2] is -1.85. Also, the “difference in activity during first hour” value in assay [3] came to 6.77. Besides, in assay [4], the “difference in habituation to acoustic stimuli” value (“difference in habituation” for short) is -3.59. For the same molecule, in assay [5], the difference was determined as 4.66.

In turn, `Nc1nc2c(ncn2COC(CO)CO)c(=O)[nH]1` [Ganciclovir] came in with a difference in excitability in assay [1] of 1.56. The “difference in startle response” value in assay [2] was determined as 3.58. Moreover, in assay [3], the “difference in activity during first hour” value was 7.53. In addition, the “difference in habituation” value in assay [4] amounted to 2.18. Moreover, the difference in assay [5] stood at 4.57.

For the molecule `NCCCC(N)(C(=O)O)C(F)F` (racemic) [DL-α-Difluoromethylornithine (hydrochloride hydrate)], in assay [1], the difference in excitability was -2.42. The “difference in startle response” value in assay [2] was -3.99. For the same molecule, in assay [3], the “difference in activity during first hour” value stood at 10.2. The “difference in habituation” value in assay [4] is 2.49. Also, the difference in assay [5] amounted to 2.05.

`Nc1cc(-c2ccncc2)c[nH]c1=O` [Amrinone]: the difference in excitability in assay [1] is -0.366. Moreover, the “difference in startle response” value in assay [2] turned out to be 5.87. Further, the “difference in activity during first hour” value in assay [3] was -4.08. Further, in assay [4], the “difference in habituation” value is 9.44. In assay [5], the difference stood at 0.366.

For `CCC[C@@H]1C[C@@H](C(=O)N[C@@H]([C@H]2O[C@H](SC)[C@H](O)[C@@H](O)[C@H]2O)[C@H](C)Cl)N(C)C1` [Clindamycin], in assay [1], the difference in excitability was -2.97. Moreover, the “difference in startle response” value in assay [2] turned out to be 2.68. In addition, in assay [3], the “difference in activity during first hour” value was -14.7. In assay [4], the “difference in habituation” value came out at 4.82. The difference in assay [5] is -4.05.

`CN1C(CCl)Nc2cc(Cl)c(S(N)(=O)=O)cc2S1(=O)=O` (stereo not given) [Methyclothiazide] had a difference in excitability in assay [1] of 5.58. Further, the “difference in startle response” value in assay [2] was 4.44. In assay [3], the “difference in activity during first hour” value is -0.184. Further, the “difference in habituation” value in assay [4] amounted to 2. The difference in assay [5] is -1.76.

Regarding `CCc1nn(CCCN2CCN(c3cccc(Cl)c3)CC2)c(=O)n1CCOc1ccccc1` [Nefazodone (hydrochloride)], the difference in excitability in assay [1] was 9.32. In addition, the “difference in startle response” value in assay [2] was -3.06. In addition, the “difference in activity during first hour” value in assay [3] was 29.1. In assay [4], the “difference in habituation” value is -9.41. Besides, the difference in assay [5] is -10.9.

In turn, `CN(C)CCOC(C)(c1ccccc1)c1ccccn1` (stereo not given) [Doxylamine (succinate)] came in with a difference in excitability in assay [1] of 0.347. The “difference in startle response” value in assay [2] is -2.91. Moreover, in assay [3], the “difference in activity during first hour” value was 6.73. Further, the “difference in habituation” value in assay [4] is 5.01. In addition, the difference in assay [5] was 9.42.

`CC1=C(CC(=O)O)c2cc(F)ccc2/C1=C\c1ccc([S+](C)[O-])cc1` (stereo not given) [Sulindac] returned a difference in excitability in assay [1] of 6.96. Moreover, the “difference in startle response” value in assay [2] came to 0.529. In addition, in assay [3], the “difference in activity during first hour” value worked out at 10.8. Besides, the “difference in habituation” value in assay [4] is 0.634. Also, in assay [5], the difference is -2.61.

`CCCCCCCCc1ccc(CCC(N)(CO)CO)cc1` [Fingolimod] yielded a difference in excitability in assay [1] of 5.87. Also, in assay [2], the “difference in startle response” value is -4.94. Besides, in assay [3], the “difference in activity during first hour” value is -2.73. Besides, the “difference in habituation” value in assay [4] is -2. Moreover, the difference in assay [5] was -4.81.

In assay [1], `CC#CC(=O)N1CCC[C@H]1c1nc(-c2ccc(C(=O)Nc3ccccn3)cc2)c2c(N)nccn12` [Acalabrutinib] showed a difference in excitability of 2.39. Further, the “difference in startle response” value in assay [2] amounted to 12.9. Moreover, the “difference in activity during first hour” value in assay [3] came to 10.5. For the same molecule, the “difference in habituation” value in assay [4] turned out to be 5. The difference in assay [5] is -2.56.

For the molecule `CC1=Nc2ccc(Cl)cc2S(=O)(=O)N1` [Diazoxide], the difference in excitability in assay [1] is -4.99. Besides, the “difference in startle response” value in assay [2] was found to be 1.05. Further, the “difference in activity during first hour” value in assay [3] stood at 4.03. Also, the “difference in habituation” value in assay [4] was -3.84. Besides, in assay [5], the difference was determined as 5.23.

For the molecule `CC(=O)O[C@H]1CC[C@@]2(C)C(=CC[C@@H]3[C@@H]2CC[C@]2(C)C(c4cccnc4)=CC[C@@H]32)C1` [Abiraterone Acetate], the difference in excitability in assay [1] worked out at 9.1. In assay [2], the “difference in startle response” value is -1.78. For the same molecule, the “difference in activity during first hour” value in assay [3] was -2.76. For the same molecule, the “difference in habituation” value in assay [4] is -1.15. Besides, the difference in assay [5] turned out to be 2.44.

The molecule `N=C(N)NCCCC[C@@H]1NC(=O)CCSSC[C@@H](C(N)=O)NC(=O)[C@@H]2CCCN2C(=O)[C@H](Cc2c[nH]c3ccccc23)NC(=O)[C@H](CC(=O)O)NC(=O)CNC1=O` [Eptifibatide] displayed a difference in excitability in assay [1] of 10.9. In addition, in assay [2], the “difference in startle response” value came to 3.19. For the same molecule, in assay [3], the “difference in activity during first hour” value stood at 5.64. Moreover, the “difference in habituation” value in assay [4] is -3.64. In addition, the difference in assay [5] amounted to 2.85.

As to `C[C@@H]1C[C@H]2[C@@H]3CCC4=CC(=O)C=C[C@]4(C)[C@@]3(F)[C@@H](O)C[C@]2(C)[C@@]1(O)C(=O)CO` [Dexamethasone], the difference in excitability in assay [1] is -4.56. In assay [2], the “difference in startle response” value is -3.99. Moreover, the “difference in activity during first hour” value in assay [3] was -6.96. In addition, the “difference in habituation” value in assay [4] turned out to be 0.952. The difference in assay [5] was 3.79.

As to `CCOc1cc(CC(=O)N[C@@H](CC(C)C)c2ccccc2N2CCCCC2)ccc1C(=O)O` [Repaglinide], the difference in excitability in assay [1] was 2.26. Also, in assay [2], the “difference in startle response” value came to 7.77. Besides, the “difference in activity during first hour” value in assay [3] is 14.4. Besides, the “difference in habituation” value in assay [4] came to 0.755. In addition, in assay [5], the difference stood at 1.85.

Regarding `O=c1ccn([C@@H]2O[C@H](CO)[C@@H](O)[C@H]2O)c(=O)[nH]1` [Uridine], the difference in excitability in assay [1] is -2.47. The “difference in startle response” value in assay [2] was -2.07. In assay [3], the “difference in activity during first hour” value was found to be 11.4. Moreover, the “difference in habituation” value in assay [4] is -2.41. Also, in assay [5], the difference came out at 1.41.

Regarding `Cc1ncc(CO)c(CO)c1O` [Pyridoxine], in assay [1], the difference in excitability is -7.67. Also, the “difference in startle response” value in assay [2] was found to be 5.43. Further, in assay [3], the “difference in activity during first hour” value was found to be 7.49. Also, in assay [4], the “difference in habituation” value worked out at 4.31. The difference in assay [5] was 4.65.

Turning to `CCOc1ccc(Cc2cc([C@@H]3O[C@H](CO)[C@@H](O)[C@H](O)[C@H]3O)ccc2Cl)cc1` [Dapagliflozin], the difference in excitability in assay [1] was -2.18. Moreover, in assay [2], the “difference in startle response” value is 0.361. In addition, in assay [3], the “difference in activity during first hour” value was -2.82. In addition, the “difference in habituation” value in assay [4] is -5.36. Moreover, the difference in assay [5] turned out to be 5.64.

In turn, `C[C@@H](O)[C@@H]1NC(=O)[C@H](CCCCN)NC(=O)[C@@H](Cc2c[nH]c3ccccc23)NC(=O)[C@H](Cc2ccccc2)NC(=O)[C@@H](NC(=O)[C@H](N)Cc2ccccc2)CSSC[C@@H](C(=O)N[C@H](CO)[C@@H](C)O)NC1=O` [Octreotide (acetate)] showed a difference in excitability in assay [1] of 11.3. Besides, the “difference in startle response” value in assay [2] is -0.00387. Also, in assay [3], the “difference in activity during first hour” value is -5.09. Moreover, the “difference in habituation” value in assay [4] is -0.654. Besides, the difference in assay [5] came out at 0.73.

The molecule `CN(C)[C@@H]1C(O)=C(C(N)=O)C(=O)[C@@]2(O)C(O)=C3C(=O)c4c(O)cccc4[C@@](C)(O)[C@H]3C[C@@H]12` [Tetracycline (hydrochloride)] had a difference in excitability in assay [1] of 5.28. For the same molecule, the “difference in startle response” value in assay [2] was determined as 1.04. Further, the “difference in activity during first hour” value in assay [3] is 2.06. In addition, the “difference in habituation” value in assay [4] was -0.0493. Besides, in assay [5], the difference was -5.79.

With `Cc1cc(C#N)cc(C)c1Oc1nc(Nc2ccc(C#N)cc2)nc(N)c1Br` [Etravirine], the difference in excitability in assay [1] is -2.94. For the same molecule, in assay [2], the “difference in startle response” value came to 0.144. The “difference in activity during first hour” value in assay [3] is 10.9. In addition, the “difference in habituation” value in assay [4] was -5.6. In addition, the difference in assay [5] amounted to 7.48.

For the molecule `CC(C)(C)c1cc(C(C)(C)C)c(NC(=O)c2c[nH]c3ccccc3c2=O)cc1O` [Ivacaftor], the difference in excitability in assay [1] is 2. Also, the “difference in startle response” value in assay [2] is -4.58. In assay [3], the “difference in activity during first hour” value was -10. Moreover, the “difference in habituation” value in assay [4] was -2.59. Also, the difference in assay [5] turned out to be 5.49.

`O=C(O)CCc1nc(-c2ccccc2)c(-c2ccccc2)o1` [Oxaprozin] gave a difference in excitability in assay [1] of 17.9. For the same molecule, the “difference in startle response” value in assay [2] is -7.37. Also, the “difference in activity during first hour” value in assay [3] is 3.28. Further, in assay [4], the “difference in habituation” value is -4.84. Besides, in assay [5], the difference is -6.06.
